Assay results reported in the supplement of paper PMC6555819.

Legend:
Test in all cases: PBM binding z-score (relative to random genomic background probes); higher = stronger binding; sequences stand for … in GC…GCGATTGACAGCGTAGAATGAAGG
[1] = system: FXR:RXRa (NR concentration 270 nM, RXRa partner concentration 90 nM)
How it was run: (§1)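 Ligand-free nuclear receptor dimers were bound for 1 h to custom Agilent 4×180K protein-binding microarrays. Detection used antibodies against each partner (one per run). Binding z-scores rest on regression-normalized fluorescence, with random background probes as the reference.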

[2] = system: LXRa:RXRa (NR concentration 270 nM, RXRa partner concentration 90 nM)
How it was run: as §1

[3] = system: LXRa homodimer (NR concentration 270 nM)
How it was run: as §1

[4] = system: LXRb:RXRa (NR concentration 270 nM, RXRa partner concentration 90 nM)
How it was run: as §1

[5] = system: LXRb homodimer (NR concentration 270 nM)
How it was run: as §1

[6] = system: PPARa:RXRa (NR concentration 270 nM, RXRa partner concentration 90 nM)
How it was run: as §1

[7] = system: PPARg:RXRa (NR concentration 180 nM, RXRa partner concentration 90 nM)
How it was run: as §1

[8] = system: PPARg:RXRa 270nM:90nM, anti-RXR (NR concentration 270 nM, RXRa partner concentration 90 nM)
How it was run: as §1

[9] = system: PPARg:RXRa 30nM:10nM, anti-RXR (NR concentration 30 nM, RXRa partner concentration 10 nM)
How it was run: as §1

[10] = system: PPARg:RXRa 90nM:30nM, anti-RXR (NR concentration 90 nM, RXRa partner concentration 30 nM)
How it was run: as §1

[11] = system: PPARg:RXRa DBDmut IVT, anti-RXR (DBD mutation: RXRa K156A/R161A, NR concentration 270 nM, RXRa partner concentration 90 nM)
How it was run: as §1

[12] = system: PPARg:RXRa IVT, anti-PPARg (NR concentration 270 nM, RXRa partner concentration 90 nM)
How it was run: as §1

[13] = system: PPARg DBDmut:RXRa IVT, anti-PPARg (DBD mutation: PPARg1 K132A/R137A, NR concentration 270 nM, RXRa partner concentration 90 nM)
How it was run: as §1

[14] = system: PPARg DBDmut IVT, anti-PPARg (DBD mutation: PPARg1 K132A/R137A, NR concentration 270 nM)
How it was run: as §1

[15] = system: PPARg homodimer (NR concentration 180 nM)
How it was run: as §1

[16] = system: PXR:RXRa (NR concentration 270 nM, RXRa partner concentration 90 nM)
How it was run: as §1

[17] = system: PXR homodimer (NR concentration 270 nM)
How it was run: as §1

[18] = system: RARa:RXR (NR concentration 270 nM, RXRa partner concentration 90 nM)
How it was run: as §1

[19] = system: RARa homodimer (NR concentration 270 nM)
How it was run: as §1

[20] = system: RARb:RXRa (NR concentration 270 nM, RXRa partner concentration 90 nM)
How it was run: as §1

Sequence | PBM binding z-score [1] | PBM binding z-score [2] | PBM binding z-score [3] | PBM binding z-score [4] | PBM binding z-score [5] | PBM binding z-score [6] | PBM binding z-score [7] | PBM binding z-score [8] | PBM binding z-score [9] | PBM binding z-score [10] | PBM binding z-score [11] | PBM binding z-score [12] | PBM binding z-score [13] | PBM binding z-score [14] | PBM binding z-score [15] | PBM binding z-score [16] | PBM binding z-score [17] | PBM binding z-score [18] | PBM binding z-score [19] | PBM binding z-score [20]
AATATTAGTTGAGACGAGGGCAACCGATAGGTTG | 0.383 | 0.45 | 0.595 | 0.306 | 0.174 | 0.507 | 0.897 | 0.51 | 0.0399 | 0.408 | 0.326 | 0.882 | 0.648 | 0.786 | 1.36 | 1.71 | 1.48 | 1.4 | 2.43 | 1.26
CCTACTGGGCCATCAGGTCATTGATATCAACGTT | 1.4 | 1.19 | 1.28 | 1.56 | -0.271 | 2.79 | 2.68 | 3.7 | 1.46 | 3.18 | 4.98 | 4.72 | 0.527 | -0.213 | 1.26 | 1.56 | 0.961 | 1.65 | 0.0562 | 2.1
TCTTGTACATCAGCAGGTTAAGAAAGCTGGCCAA | 0.22 | 0.475 | -0.073 | 0.542 | 0.127 | 0.883 | -0.203 | 1.47 | 2.81 | 2.33 | 1.51 | 0.722 | -0.0534 | 0.403 | -0.0357 | 0.478 | -0.155 | 0.59 | 0.183 | 0.473
CCTCGGACGACAACAGGAGGTCAGAGCTGCCAGA | 0.715 | 1.65 | 1.91 | 1.42 | 0.113 | 1.73 | 0.478 | -0.0139 | -0.511 | -0.34 | -0.649 | 0.0157 | -0.728 | -1.24 | 1.84 | 1.67 | 0.467 | 2.11 | 0.372 | 1.96
GCAGACAGGTGAAACGCACGTAACTCAGGGTGGC | -0.552 | -0.392 | -0.524 | -0.277 | -0.898 | 0.511 | 0.771 | 0.0365 | -0.437 | -0.223 | 0.74 | 0.58 | 0.226 | -0.35 | -0.768 | -0.397 | -0.419 | -0.0418 | -0.719 | 0.539
TCTCGGAGGGCACGAAGGTCAGAGCTTTCCAGAG | 1.96 | 2.22 | 0.0808 | 1.7 | -1.18 | 2.96 | 1.3 | 2.4 | 1.73 | 1.99 | 1.9 | 2.51 | -0.633 | -1.03 | 1.08 | 3.25 | 2.26 | 2.88 | -0.387 | 3.92
TTACCAAAGTGAGCTGAGGTCGTTGATCCAACTC | 0.648 | 0.0425 | -0.525 | 0.222 | -1.12 | 0.635 | -0.509 | -0.168 | 0.0696 | -0.371 | -0.795 | -0.309 | -0.436 | -0.706 | -0.866 | 2.11 | 0.201 | 1.44 | -1.13 | 0.34
GCTTACGGGTCAAAGGGTATAGCATGAATAGAAT | 6.94 | 4.45 | 0.132 | 4.28 | 0.557 | 6.21 | 9 | 7.96 | 7.14 | 8.29 | 4.35 | 5.08 | 1.19 | 2.3 | 2.55 | 4.16 | 0.626 | 5.66 | 0.592 | 4.09
